# PubChem BioAssay (EPA / NIEHS)
# The source made the active and inactive calls. Rule for the calls: active = hit-call score of the fitted dose curve at least 0.9, where 1 is the maximum; inactive = score below 0.9.
# Read-out: CYP2C8 (gene 1558)
# Assay: LTEA_HepaRG_CYP2C8: Life Technologies and Expression Analysis (LTEA) Assay for CYP2C8 using HepaRG (AID 2283483)
# Conditions: mRNA level, 48 h; actives raise or lower the signal
# Description: LTEA_HepaRG is a cell based, multiplexed-readout assay that uses HepaRG, a human liver cell line, with measurements taken at 48 hours after chemical dosing on a 96-well plate.LTEA_HepaRG_CYP2C8 is one of 102 assay component(s) measured in the LTEA HepaRG cell culture assay. It is a marker of NR mediated metabolism.Data from the assay component LTEA_HepaRG_CYP2C8 was analyzed into 1 endpoint. This assay endpoint, LTEA_HepaRG_CYP2C8, was analyzed with bidirectional fitting relative to DMSO as the negative control and baseline of activity. Using a type of inducible reporter, measures of mRNA induction for gain or loss-of-signal activity can be used to understand regulation of transcription factor activity. To generalize the intended target to other relatable targets, this assay endpoint is annotated to the cyp intended target family, where the subfamily is xenobiotic metabolism.
# A total of 1060 chemcials from the ToxCast library were tested in eight-point concentration-response experiments. Cell culture and cytotoxicity assays were conducted at Thermo Fisher Scientific's Custom Services facility (Madison, WI). A single lot of human HepaRG cells (Thermo Fisher Scientific, Frederick, MD) was used for the cell culture experiments. 96-well format collagen type I coated plates of human HepaRG cells were prepared using established methods. Briefly, cryopreserved HepaRG cells were thawed, plated at a density of approximately 100,000 cells/well in HepaRG Thaw, Plate, and General Purpose media (HPRG770, Thermo Fisher Scientific), and incubated for 48 hours. 0.5% DMSO was selected as vehicle control to balance the requisite need of DMSO in HepaRG cultures to maintain differentiation (for example, baseline metabolism, proportions of hepatocytes vs. cholangiocytes), while enabling further hepatic receptor pathway activation (for example, PXR and CAR) in response to chemical exposure. 48 hours after plating, the culture medium was replaced with HepaRG Serum-Free Incudtion Media. Cells were exposed to each test chemical in duplicate and maintained in CO2 incubators for another 48 hours. Chemical plates were thawed to room temperature and 200x concentrations of treatment groups were prepared. 8-point conentration-reponse curves were made with the highest exposure at 100 uM, followed by half-log dilutions, all in 0.5% DMSO. Each test plate contained variouse controls, induction positive controls (1mM phenobarbital), cytotoxicity positive controls ([…] aflatoxin B1), vehicle controls (0.5% DMSO), and total lysis controls (0.5% DMSO). Cell morphology images were taken using an Essen IncuCyte FLR automated microscope, with six 96-well plates imaged in about 24 minutes. Images were captured and exported and JPEG files. Spent culture media was transfered to black-well plates for the LDH assay, and remaining media was sorted at -80 C for later use. Cells were treated with RLT buffer and frozen until shipped for gene expression analysis. Total RNA was isolated from the cell suspension in 75 uL of Buffer RLT (Qiagen, Germantown, MD 20874) by Quintiles/Expression Analysis (Durham, NC) using a custom isolation procedure. Total RNA from each plate well was transferred to a preamplification plate. Fluidigm's 96.96 Dynamic ArrayTM (Fluidigm, Amsterdam, the Netherlands) technology was used for gene expression analyses by quantitative reverse transcription polymerase chain reaction (qRT-PCR, performed by Quintiles/Expression Analysis, Durham, NC)89. Standard TaqManTM Assays (Applied Biosystems/ThermoFisher Scientific, Foster City, CA) were used to assess the expression of 93 genes selected based on their selectivity and sensitivity to important hepatic receptors known to be modulated by environmental chemicals; importance in human hepatocyte functionality; and hepatotoxicity. […]
Compound,AC50,outcome
O=C1C2(Cl)C3(Cl)C4(Cl)C(Cl)(Cl)C5(Cl)C3(Cl)C1(Cl)C5(Cl)C24Cl (stereo not given),25.2 µM (active),–
CC(=O)[O][Hg][c]1ccccc1,5 µM (active),–
C[C@]12CCC(=O)C[C@@H]1CC[C@@H]1[C@@H]2CC[C@]2(C)[C@@H](O)CC[C@@H]12,–,inactive
COc1cc(-c2ccc(N)c(OC)c2)ccc1N,–,inactive
CCC(C)(C)c1ccc(O)c(C(C)(C)CC)c1,–,inactive
C=C(C)C(=O)[O][Sn]([CH2]CCC)([CH2]CCC)[CH2]CCC,2.38 µM (active),–
CCOP(=S)(OCC)Oc1nc(Cl)c(Cl)cc1Cl,–,inactive
CCCCCCCCc1ccc(O)cc1,–,inactive
ClCC(Cl)CCl,–,inactive
ClC1(Cl)C2(Cl)C3(Cl)C4(Cl)C(Cl)(Cl)C5(Cl)C3(Cl)C1(Cl)C5(Cl)C24Cl (stereo not given),–,inactive
O=C(Nc1ccc2[nH]ccc2c1)c1cc2cc(F)ccc2n1Cc1cccc(F)c1,27 µM (active),–
CC(C)(C)c1cc(O)ccc1O,–,inactive
Cn1sc(Cl)cc1=O,–,inactive
Oc1cccc2cccnc12,–,inactive
CCOP(=S)(OCC)SCSP(=S)(OCC)OCC,0.121 µM (active),–
CCC(=O)C(CC(C)N(C)C)(c1ccccc1)c1ccccc1 (stereo not given),–,inactive
CC(C)(OO)c1ccccc1,–,inactive
CC(C)(C)CC(C)(C)c1ccc(O)cc1,–,inactive
CC12CC1(C)C(=O)N(c1cc(Cl)cc(Cl)c1)C2=O (stereo not given),–,inactive
CC(C)(c1ccccc1)c1ccc(O)c(C(C)(C)c2ccccc2)c1,85 µM (active),–
C=CC(=O)OCCCCCC(C)C,–,inactive
NC(=O)O,–,inactive
CCN1CCC2(CC1)COc1cc3c(cc12)N(C(=O)c1ccc(-c2ccc(-c4nnc(C)o4)cc2C)cc1)CC3,–,inactive
O=C(O)C(F)(F)C(F)(F)C(F)(F)C(F)(F)C(F)(F)C(F)(F)C(F)(F)C(F)(F)C(F)(F)C(F)(F)F,–,inactive
Cc1ccccc1N,–,inactive
CN(C)N=O,–,inactive
O=C(O)C(F)(F)C(F)(F)C(F)(F)C(F)(F)C(F)(F)C(F)(F)F,–,inactive
O=C(O)C(Cl)(Cl)Cl,–,inactive
O=[N+]([O-])c1ccc(O)c([N+](=O)[O-])c1,40.1 µM (active),–
O=c1[nH]c(=O)[nH]c(=O)[nH]1,–,inactive
